Screening results: PubChem BioAssay, National Center for Advancing Translational Sciences (NCATS)
Rows were chosen to be rich in hits. Some 22% of all compounds tested hit in one or more screens of this group.
Shiga inhibitor = blocks Shiga toxin action in Vero cells | Vero cells, Shiga toxin protein synthesis inhibition reporter | inhibition, % at 38.7 µM | actives 9.2% (n = 290,000) | AID 2315; in the data active = inhibition mostly above about 28%, no sharp cut-off; inactive = mostly below about 43%; note: 0% is about no effect
LmPK inhibitor = LmPK (Leishmania mexicana) enzyme inhibition; Potency, µM (series often up to 57.5 µM), for inactives: at the top dose activity change, negative = inhibition, most hits filed as inhibitors; actives 0.37% (n = 290,000); Q27686; AID 1721; purified LmPK, Kinase-Glo ATP luminescence, 1 h; note: potency is the fitted concentration of half-maximal effect; % is set by controls: 0 for no effect and ±100 for the full control effect
Target sequence (Q27686 whole entry, looked up): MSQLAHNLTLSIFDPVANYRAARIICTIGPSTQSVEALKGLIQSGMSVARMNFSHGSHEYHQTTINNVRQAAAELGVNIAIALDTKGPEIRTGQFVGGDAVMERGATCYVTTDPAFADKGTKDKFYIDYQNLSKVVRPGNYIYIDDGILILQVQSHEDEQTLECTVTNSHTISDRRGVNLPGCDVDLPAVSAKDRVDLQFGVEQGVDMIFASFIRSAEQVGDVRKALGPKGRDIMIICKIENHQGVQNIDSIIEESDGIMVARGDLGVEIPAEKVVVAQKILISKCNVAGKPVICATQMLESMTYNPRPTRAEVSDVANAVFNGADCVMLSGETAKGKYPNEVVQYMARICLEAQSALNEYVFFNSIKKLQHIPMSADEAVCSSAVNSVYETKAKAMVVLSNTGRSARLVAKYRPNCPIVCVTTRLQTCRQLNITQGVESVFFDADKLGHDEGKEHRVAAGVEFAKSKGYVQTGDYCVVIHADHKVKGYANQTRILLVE
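Purified LmPK (0.1 nM) with 0.5 mM PEP and 0.1 mM ADP in imidazole buffer pH 7.2 with MgCl2/KCl, 1 h at room temperature. ATP formed was read by luciferase luminescence and normalized to no-enzyme and uninhibited controls.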
Pf growth 48h = P. falciparum growth inhibition at 48 hours (one generation); P. falciparum luciferase growth in erythrocytes, 48 h; Potency, µM (series often up to 28.7 µM), without a hit: top-dose activity change, negative = inhibition, actives largely listed as inhibitors; actives 5.9% (n = 310,000); AID 504832; note: potency is the fitted concentration of half-maximal effect; % is set by controls: 0 for no effect and ±100 for the full control effect
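Cell-based growth assay: transgenic P. falciparum expressing firefly luciferase, cultured in red cells within RPMI 1640 containing 0.5% w/v Albumax, 24 mM bicarbonate and gentamycin. A drop in luciferase activity indicates inhibition.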
Pf growth 96h = inhibits malaria parasite growth, 96 h. P. falciparum luciferase reporter growth, 96 h. Potency, µM (doses to about 28.7 µM), for the others: at the highest dose activity change, negative = inhibition, actives largely listed as inhibitors. actives 6.9% (n = 320,000); note: potency is the fitted concentration of half-maximal effect; % is set by controls: 0 for no effect and ±100 for the full control effect
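Compounds incubated with erythrocytes infected by luciferase-expressing P. falciparum (2% hematocrit, 0.05% parasitemia final) for 96 hours, 37 C in 5% CO2. Growth inhibition scored as decreased luciferase luminescence.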
Cycloheximide cs = counter-screen for Shiga toxin inhibitors: cycloheximide protein synthesis inhibition; cell reporter, cycloheximide protein synthesis inhibition counterscreen; max response, %; actives 12% (n = 300,000); in the data active = max response mostly above about 13%, no sharp cut-off; inactive = mostly below about 14%; note: read at 38.3 µM for the half of the compounds with a filed dose; 0% is about no effect
The depositor's hits bear a star; i = inactive; ? = inconclusive; nt = no result shown; [ ] = dose if it differs, or a comment. Unless noted, calls come from the whole dose curve; as a rule, active = well fitted inhibition curve with a large enough effect; inconclusive = small, poorly fitted or top-dose-only effect, or another doubt; inactive = no such curve, though single readings can be large or run the other way.

SMILES	Shiga inhibitor	LmPK inhibitor	Pf growth 48h	Pf growth 96h	Cycloheximide cs
Cc1cccc(C(=O)NC2CCN(CC(=O)NCc3ccccc3F)CC2)c1	-4	11%	?	4%	-5
O=C1NC(=O)N(CCc2ccc(F)cc2)C(=O)/C1=C\C=C\c1ccccc1	27	-1%	29%	?	21*
NNC(=O)c1cc2sccc2s1	2	6%	?	39%	10
CCCN(CCC)S(=O)(=O)c1ccc(C(=O)Nc2ccc(OCC(=O)N3CCOCC3)cc2)cc1	5	0%	?	nt	-6
Cc1ccccc1-c1nnn(Cc2ccc(F)cc2Cl)n1	24*	-1%	54%	8%	18
O=C(COc1ccc(Cl)cc1)Nc1cc(S(=O)(=O)N2CCCCC2)ccc1N1CCCCC1	1	4%	12µM*	2.3µM*	0
COc1ccccc1NC(=O)CSc1nnc(-c2ccccn2)n1Cc1ccco1	13	1%	?	12µM*	-5
CCCCN(C(=S)Nc1cccc(C)c1C)c1c(N)n(CCC)c(=O)[nH]c1=O	-17	-4%	4%	9%	1
O=C(CN1CCN(c2ccccc2)CC1)N1N=CCC1c1ccccc1 (configuration not stated)	-6	-4%	29%	?	1
COc1cc(OC)c(C(=O)Nc2cccnc2)cc1OC	19	-7%	15%	?	-2
CCCCC#Cc1cncc(C(=O)N/N=C/c2ccccc2)c1	7	-2%	27%	42%	-3
CCCCNC(=O)c1ccc(CS(=O)(=O)Cc2ccccc2F)o1	11	5%	9%	-7%	-1
COc1ccc(OC)c(NC(=O)C2CCN(S(=O)(=O)c3ccc4c(c3)CC(C)N4C(C)=O)CC2)c1 (configuration not stated)	9	-2%	?	15µM*	-2
O=C(NCc1ccc(Cl)cc1)C1CCN(C(=O)Cc2ccccc2)CC1	-9	-3%	15%	12µM*	7
Cc1ccc(-c2csc(N(CCO)CCCn3c(C(F)(F)F)nc4ccccc43)n2)cc1	14	-3%	?	6.6µM*	13
COc1ccc(C)cc1NC(=O)C(c1ccccc1)N1CCN(CC(=O)N2CCOCC2)CC1 (configuration not stated)	nt	nt	9.3µM*	?	nt
O=C(Nc1nnc(-c2ccncc2)s1)C1CCCO1 (configuration not stated)	35*	2%	46%	nt	17*
Cc1c(NC(=O)C(C)Oc2ccc(Br)cc2Cl)c(=O)n(-c2ccccc2)n1C (configuration not stated)	nt	nt	1%	3%	nt
CCOc1cc(/C=N/O)cc(Cl)c1OC	-12	-1%	34%	?	-7
CCOc1ccc(Br)cc1S(=O)(=O)NCc1ccncc1	-7	-1%	-1%	13µM*	-3
CCN(CC)CCCNc1oc(-c2ccccc2[N+](=O)[O-])nc1C#N	15	8%	?	2.6µM*	11
Cc1ccc(-n2nc3ccc(N)cc3n2)c(C)c1	nt	1%	98%	1.7µM*	17*
C/C=C/COC(=O)C1=C(C)NC(=O)NC1c1ccc2c(c1)OCO2 (configuration not stated)	nt	1%	18%	?	-2
CCCC(=O)Nc1nnc(-c2ccc3c(c2)OCCO3)o1	58*	-2%	118%	234%	31*
COCCCC1CCN(C(=O)c2cc(COc3ccc(C)nc3)on2)CC1	-26	-11%	-16%	4%	9
SMILES	Shiga inhibitor	LmPK inhibitor	Pf growth 48h	Pf growth 96h	Cycloheximide cs
COc1cccc(CN2CCN(C(=O)c3ccc(-c4ccccc4)cc3)CC2)c1	-2	0%	-2%	10%	-3
O=C(Nc1c2c(nn1-c1ccc(Cl)cc1)CS(=O)(=O)C2)C1CC1	-28	-2%	20%	6%	-3
O=C1C(c2ccc(F)cc2)N(Cc2ccc3c(c2)OCO3)C(=O)CN1C1CCCCC1 (configuration not stated)	-12	1%	?	37%	-3
Cc1ccc(OCCC(=O)OCC(=O)Nc2ccc3c(c2)OCCO3)cc1	nt	nt	-22%	18%	nt
Nc1nnc(SCC(=O)Nc2ccccc2)s1	8	-1%	0%	35%	10*
O=C(Nc1cc(Cl)ccc1O)C1CC(c2ccccc2Cl)=NO1 (configuration not stated)	36	3%	-11%	119%	-1
Nc1nonc1C(=O)NCCNc1ccc([N+](=O)[O-])cc1	-6	-3%	-3%	12%	-2
Cc1ccccc1OCC(=O)Nc1ccccc1N1CCCCC1	6	8%	?	10µM*	-3
COc1ccc(N2CCN(C(c3cccs3)C(C)NC(=O)C(=O)N3CCCCC3)CC2)cc1 (configuration not stated)	-8	11%	?	12µM*	1
CCN1C(=O)[C@@H]2[C@@H](c3ccc(-c4ccc(C(C)=O)cc4)c(OC)c3)N3CCC[C@@]3(C(=O)OC)[C@@H]2C1=O	nt	nt	10µM*	6.6µM*	nt
Cc1ccc2nc(NCc3ccccc3)c(C=O)c(=O)n2c1	-10	1%	14%	0%	-1
CC1(C)CC(=O)c2cnc(NCc3ccco3)nc2C1	-1	0%	22%	13%	14*
O=C(Nc1ccc(Cl)cc1)NC1CCCCC1	100	5%	48%	374%	38*
COc1cccc(-c2nnc(SCC(=O)NCc3ccc4c(c3)OCO4)n2Cc2ccco2)c1	-6	14%	nt	6.6µM*	-6
Cc1ccc(OCC(=O)Nc2cc(C(C)(C)C)on2)cc1C	-12	-8%	5.2µM*	6%	-2
COc1ccc(OCc2cc(C(=O)NC(C)Cc3cccnc3)no2)c(Cl)c1 (configuration not stated)	38	11%	-6%	-22%	27*
Cn1c(SCC(=O)NC2CC2)nnc1-c1cccs1	75*	-12%	235%	4%	62*
CC(C)(C)c1ccc(C(=O)NNC(=O)C(=O)N2CCCCC2)cc1	39*	-3%	-9%	12%	17*
CC(C)(C)c1ccc(/C=N/n2cnnc2)cc1	20	9%	-22%	?	8
CCc1cccc(NC(=O)NC(=O)Cn2nnc(C(=O)OC)c2C(=O)OC)c1	21	10%	19%	?	10
CCCCOc1ccc(-c2nnc(-c3cc[n+](C)cc3)o2)cc1	34	2%	0.41µM*	-6%	3
Cc1ccc2c(C)c(C(=O)N3CCC(O)(c4ccccc4)CC3)oc2c1C	-4	-5%	?	18%	-2
O=C(Nc1ccccc1O)c1ccc2c(c1)C(=O)N(N1C(=O)c3ccccc3C1=O)C2=O	-9	-3%	7%	9.3µM*	0
